Rab9 prom act – activates the Rab9 promoter; Huh7 Rab9 promoter-luciferase reporter, luminescence, 24 h; 2.8% of 320,000 active; Potency, µM (doses to about 9.22 µM), for inactives: top-dose activation, negative = inhibition, most hits filed as activators; further: % of control where 0% means no effect; nearly all actives have a fitted effect of over 60% in size
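Luminescence read-out: Huh7 cells stably expressing Rab9-luciferase, treated 24 h with compound at 37 °C, then lysed with luciferase reagent for 10 min at ambient before reading.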
NPC1 prom act – activators of NPC1 promoter; AID 485313; Potency, µM (doses to about 9.22 µM), inactives show at the highest dose activation, usual class: activators; Huh7 NPC1 promoter luciferase reporter, 24 h; 2.4% of 320,000 active; further: % of control where 0% means no effect; nearly all actives have a fitted effect of over 60% in size
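Luciferase expression driven by the NPC1 promoter was measured in stably transfected Huh7 cells after a 24 h compound incubation, using a luciferase reagent and a luminescence read.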
Luc counter – counter-screen: inhibitors of Kinase-Glo firefly luciferase; Kinase-Glo luciferase, ATP luminescence, 8 min; 0.28% of 200,000 active; AID 1379; Potency, µM (titrated, usually from 38.3 µM), without a hit: at the highest dose activity change, negative = inhibition, usual class: inhibitors; further: on the % scale 0 is the no-effect control and ±100 the full control effect; nearly all actives have a fitted effect of over 60% in size
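Kinase-Glo luciferase light output from ATP and luciferin was measured with 10 uM ATP, within the enzyme's linear range. Buffer: 50 mM imidazole pH 7.2, 50 mM KCl, 7 mM MgCl2, 0.01% Tween 20, 0.05% BSA; luminescence read after 8 min at ambient temperature.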
SMN2 splice up – increases expression of the SMN2 splice variant. HEK293 SMN2-luciferase splicing reporter, luminescence, 30-36 h. Potency, µM (doses to about 46.1 µM), inactives show at the top dose activity change, positive = activation, most hits filed as activators. 2.8% of 210,000 active. AID 1458; further: % of control where 0% means no effect; nearly all actives have a fitted effect of over 55% in size
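qHTS luciferase splicing reporter: luminescence rises when SMN2 exon 7 is included in transfected HEK293 cells. Compound exposure lasted 30-36 h at 37C, with 4.5 mM final sodium butyrate as control, followed by a ONE-Glo read.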
ELG1 genotoxic – induces genotoxicity in HEK293T cells with luciferase-tagged ELG1; HEK293T ELG1-luciferase reporter, luminescence, 16 h; 1.3% of 330,000 active; Potency, µM (top dose mostly 46 µM), without a hit: at the highest dose activity change, positive = activation, usual class: activators; further: % of control where 0% means no effect; nearly all actives have a fitted effect of over 60% in size
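Quantitative HTS format in 1536-well plates. HEK293T ELG1-luciferase reporter cells receive test compound and are incubated 16 hr at 37 °C, 5% CO2; ONE-Glo added, 30 min room temperature, then luminescence read.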
FLuc counter – firefly luciferase modulation, counter-screen for miR-21 project; 6.9% of 360,000 active; purified FLuc, Km substrates, luminescence inhibition; Potency, µM (top dose mostly 57.5 µM), inactives show top-dose activity change, negative = inhibition, hits mostly inhibitors; AID 588342;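 further: plate controls were vehicle for no effect and reference inhibitor for full effect; nearly all actives have a fitted effect of over 55% in size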
Target sequence (P08659 whole entry, looked up): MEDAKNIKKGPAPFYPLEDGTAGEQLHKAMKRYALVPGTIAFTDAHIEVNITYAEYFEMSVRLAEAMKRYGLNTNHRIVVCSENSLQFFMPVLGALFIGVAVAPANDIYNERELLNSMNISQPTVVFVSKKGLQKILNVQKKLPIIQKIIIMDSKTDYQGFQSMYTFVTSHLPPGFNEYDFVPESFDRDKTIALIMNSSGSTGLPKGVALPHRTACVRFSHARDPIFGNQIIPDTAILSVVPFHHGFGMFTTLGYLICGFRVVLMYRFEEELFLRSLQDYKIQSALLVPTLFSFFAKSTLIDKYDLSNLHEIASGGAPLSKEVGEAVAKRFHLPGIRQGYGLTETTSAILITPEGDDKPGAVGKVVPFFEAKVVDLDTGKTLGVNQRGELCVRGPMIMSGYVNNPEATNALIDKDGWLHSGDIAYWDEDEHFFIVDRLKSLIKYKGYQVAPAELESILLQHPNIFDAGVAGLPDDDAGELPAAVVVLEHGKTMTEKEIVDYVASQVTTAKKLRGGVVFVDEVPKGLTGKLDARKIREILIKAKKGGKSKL
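Purified P. pyralis luciferase (10nM final) with 10uM D-luciferin and 10uM ATP (Km levels) in 50mM Tris acetate pH 7.5, 10mM Mg acetate, 0.01% Tween-20, 0.05% BSA; qHTS 6-point titration, ~60 µM downward; luminescence read.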
* hit, by the source's call; ? = inconclusive; / = no result shown; [ ] = another dose, or the depositor's remark. Compounds with a hit are over-represented: about 7.5% of the library has one in this group of screens. The call rests on the fitted dose curve; in most records, active means well fitted curve in the direction sought with a large enough effect; inconclusive means small, poorly fitted or top-dose-only effect, or another doubt; inactive means no such curve, though single readings can be large; an effect the other way counts as inactive or inconclusive. Potency means the concentration at half of the fitted maximal effect.

SMILES | Rab9 prom act | NPC1 prom act | Luc counter | SMN2 splice up | ELG1 genotoxic | FLuc counter
CCOC(=O)Nc1ccc2c(c1)ncn2C1CCCCC1 | 22% | 3% | -5% | 22% | 12% | -1%[2.3 µM]
O=[N+]([O-])c1ccc(-c2cnc3ccccc3n2)cc1 | ? | 3.2µM* | / | / | ? | ?
COc1ccc(NC(=O)CSc2nnc(-c3ccncc3)n2-c2ccccc2)cc1 | / | / | / | / | / | -1%
Cc1ccc(NC(=O)/C(C#N)=C\c2ccc(Cl)cc2Cl)cc1C | / | / | / | -15% | / | -19%
Cc1ccc(NC(=O)COCC(=O)Nc2ccc(F)cc2)cc1 | 4% | -4% | / | / | -2% | 6%
O=C(O)COc1ccc(/C=N/NC(=O)c2cn(-c3ccccc3)nc2-c2ccccc2)cc1 | -1% | 0% | / | / | 3% | 4.8µM*
Cc1cccc(CNC(=O)c2cc(S(=O)(=O)N3CCOCC3)cn2C)c1 | 1% | 0% | / | / | 3% | 0%
Cc1ccc2cccc(NC(=O)c3ccc(-c4cccc([N+](=O)[O-])c4)o3)c2n1 | / | / | / | 3% | / | -5%
Cc1nnc(N/N=C/c2ccc(-c3ccc(Br)cc3)o2)n1N | 14% | -1% | 1% | -23% | 3% | ?
CN(C)c1ccc(N=Nc2ccccc2C(=O)OCC(=O)NC2CCCC2)cc1 | 25% | 11% | / | / | 2% | 2.7µM*
Cc1ccc2nc(-c3ccc(NS(=O)(=O)c4ccccc4)cc3)sc2c1 | 13% | 15% | -4% | 3%[1.84 µM] | 7% | 13µM*
CN(C(=O)Cn1nc(C(=O)O)c2ccccc2c1=O)C1CCCCC1 | / | / | / | / | 20% | /
COc1ccc(C(=O)Oc2ccc3oc(=O)sc3c2)cc1 | 10% | -2% | -3% | 1% | ? | 11µM*
Cc1ccc2cccc(S(=O)(=O)Nc3ccc4c(c3)OCO4)c2n1 | -3% | -2% | 0% | 7.1µM* | 5% | 2%
COc1ccc(CNC(=O)C(c2ccco2)N(C(=O)c2ccccn2)c2ccccc2)cc1 (centres undefined) | 0.89µM* | 0.89µM* | -7% | / | ? | 6.7µM*
Cc1cc(/C=C2/C(=N)N3C(=NC2=O)SN=C3S(C)(=O)=O)c(C)n1-c1ccc(F)cc1 | 14% | 30% | 14% | ? | ? | 1.5µM*
O=C(Nc1ccc(N2CCOCC2)c(Cl)c1)c1cc2ccccc2o1 | 3.2µM* | 3.5µM* | -5% | 27% | -11% | 8.5µM*
CCOc1ccc(C(=O)N/N=C/c2ccccc2[N+](=O)[O-])cc1 | 1.4µM* | 2.2µM* | -3% | 13µM* | ? | 1.7µM*
CC1CCCN(S(=O)(=O)c2ccc(NC(=O)c3nc(SC(C)C)ncc3Cl)cc2)C1 (centres undefined) | / | / | / | 2% | / | -3%
COc1cc(OC)cc(OC(=O)c2ccc3c(=O)n4c(nc3c2)CCC4)c1 | 0% | 3% | / | / | 4% | 15µM*
O=C1C(O)=C(O)C(=O)C(O)=C1O | / | / | -9% | 7% | / | /
Cc1c(Cl)cccc1NC(=O)c1cnc2sc(N3CCOCC3)nn2c1=O | / | / | / | / | / | -5%
CCc1ccccc1NC(=O)c1nnn(-c2ccc(F)cc2)c1C | / | / | / | 12% | / | 12µM*
O=C(COC(=O)c1cccnc1Cl)c1ccc(F)cc1 | 1% | 2% | -15% | 14% | 7% | 3µM*
Cc1ccc(Nc2nnc(SCC(=O)Nc3ccc(S(=O)(=O)N4CCOCC4)cc3)s2)cc1 | 19% | 7% | -5% | 6% | ? | 3µM*
SMILES | Rab9 prom act | NPC1 prom act | Luc counter | SMN2 splice up | ELG1 genotoxic | FLuc counter
COC(=O)CCCNC(=O)c1ccc2oc(CCCc3ccccc3)nc2c1 | ? | 25% | / | / | 11% | ?
CN1C(=O)/C(=C\C=C2/CCCN2C)N(C)C1=S | ? | 25% | -12% | ? | ? | ?
CCN1CCN(CCCNC(=O)C2CCCN(c3nc4c(C)cc(C)cc4s3)C2)CC1 (centres undefined) | 3% | 17% | / | / | ? | 17µM*
Cc1cnc(C(=O)NNC(=O)c2ccc(Br)cc2)cn1 | -3% | 1% | / | / | 6% | -1%
COc1cccc(-c2noc(-c3ccc(Cl)nc3)n2)c1 | ? | 3.5µM* | -13% | ? | ? | ?
Cc1ccsc1C(=O)NNC(=S)NCC(C)C | -5% | -3% | 17% | 25% | 0% | -2%
CCOc1cccc(C(=O)Nc2ccc(N3CCCC3)cc2)c1 | ? | ? | / | / | 18% | 6µM*
COc1ccc(/C=N/NC(=O)c2ccc(N3CCCC3=O)cc2)cc1 | 0% | -1% | / | / | 2% | ?
O=C(/C=C/c1ccco1)NC(=S)Nc1ccccc1 | ? | 28% | / | / | 10% | 27µM*
O=C(Nc1nnc(C2CC2)s1)C1COc2ccccc2O1 (centres undefined) | 0.89µM* | 2.8µM* | -14% | 5.6µM* | 4.1µM* | 11µM*
CN(CCOc1ccc(Cl)cc1)C(=O)Cc1ccc(S(=O)(=O)N2CCOCC2)s1 | -7% | -3% | / | / | -7% | 0%
COc1cccc(-c2ccc(-c3noc(-c4ccccc4F)n3)c(OC)n2)c1 | -4% | 4% | 1% | 21% | ? | ?
O=C(c1ccc(Cl)cc1)c1cnc(-c2ccc(Cl)cc2)s1 | 25% | 16% | -4% | ? | 7% | 2%
O=C(NCc1ccccc1Cl)c1nnc(Cc2ccc(Cl)cc2)o1 | / | / | / | 10% | / | -3%
CN(C)/C=N/c1ncc(C(=O)c2ccc3ccccc3c2)s1 | ? | 23% | 0% | -29% | 3% | 24µM*
O=C(Nc1cccc([N+](=O)[O-])c1)c1cnccn1 | 1% | 6% | 1% | 19% | 1% | -2%
CCCCc1cc(=O)oc2cc(OCC(=O)Nc3ccccn3)ccc12 | 4.5µM* | ? | / | / | 13µM* | 21µM*
O=C(CCCCCN1C(=O)[C@@H]2Cc3ccccc3CN2C1=O)Nc1cccc(F)c1 | -15% | -2% | / | / | -14% | 4%
O=c1cc(-c2ccc(C3CCCCC3)cc2)[nH][nH]1 | 1% | 4% | -1% | 9% | 17% | 11µM*
CC(C)Oc1ccc(CNC(=O)C2CCCN(S(=O)(=O)N3CCOCC3)C2)cc1 (centres undefined) | 0% | 0% | / | / | -2%[9.26 µM] | -8%
O=C(COC(=O)CN1C(=O)C2CCCCC2C1=O)NCc1ccc(Cl)cc1Cl (centres undefined) | -5% | -2% | / | / | 0% | -15%
Cc1nn(-c2ccccc2)c(Cl)c1/C=N/NC(N)=O | 18% | 18% | / | / | ? | ?
CCCC(=O)Nc1ccc(-c2nc3ncccc3o2)cc1C | / | / | / | ? | / | -17%

Screens from PubChem BioAssay.
